From PubChem BioAssay (EPA / NIEHS)
Active and inactive are the calls of the source. Rule for the calls: active = hit-call score of the fitted dose curve at least 0.9, where 1 is the maximum; inconclusive = response in the unintended direction; inactive = score below 0.9.

What follows are compounds tested against Peroxisome proliferator-activated receptor gamma (Homo sapiens) (UniProt P37231) (assay: OT_PPARg_PPARgSRC1_1440: Odyssey Thera (OT) 24-hour Protein-Complementation Assay for Peroxisome Proliferator-activated Receptor Gamma/ SRC-1 Co-activator (AID 2283388);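 note: nuclear to cytoplasmic ratio of reconstituted Venus YFP fluorescence in fixed imaged cells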).
Description: OT_PPARg_PPARgSRC1_1440 is a cell-based assay that uses HEK293T, a human kidney cell line, with measurements taken at 24 hours after chemical dosing in a 384-well plate.OT_PPARg_PPARgSRC1_1440 is one of one assay component(s) measured or calculated from the OT_PPARg_PPARgSRC1_1440 assay. It is designed to make measurements of protein fragment complementation, a form of binding reporter, as detected with fluorescence intensity signals by Protein-fragment Complementation technology.Data from the assay component OT_PPARg_PPARgSRC1_1440 was analyzed into 1 assay endpoint. This assay endpoint, OT_PPARg_PPARgSRC1_1440, was analyzed in the positive analysis fitting direction relative to DMSO as the negative control and baseline of activity. Using a type of binding reporter, measures of receptor for gain-of-signal activity can be used to understand the binding at the pathway-level as they relate to the gene PPARG. Furthermore, this assay endpoint can be referred to as a primary readout, because the performed assay has only produced 1 assay endpoint. To generalize the intended target to other relatable targets, this assay endpoint is annotated to the nuclear receptor intended target family, where the subfamily is non-steroidal.
The OT PPARg/SRC-1 assay assessed receptor-chemical interactions using a rapidly maturing, intensely fluorescent mutant of YFP known as Venus, rationally dissected into two separate fragments. The fragments were obtained as follows: first, fragments coding for YFP1 and YFP2 (corresponding to amino acid residues 1-158 and 159-239 of the full length YFP, respectively) were generated by oligonucleotide synthesis (Blue Heron Biotechnology), and then PCR mutagenesis was used to generate the mutant fragments IFP1 and IFP2. Fusion constructs were transfected into HEK293T cells with a (Gly4Ser)2 linker between the PPARg/SRC-1 and YFP fragment genes to facilitate complementation when interacting proteins bring fragments into close proximity. The construct is transiently transfected in HEK293T cells 48 hours prior to treatment with test compounds. Cells are seeded into optical quality 384-well poly-D-lysine coated plates in MEM alpha medium (Invitrogen) supplemented with 10 percent FBS (Gemini Bio-Products) 1 percent penicillin and 1 percent streptomycin, and grown in 37C incubator equilibrated to 5 percent CO2. Cells are allowed to adhere for 24 hours prior to treatment with compounds of interest or controls for 24 hours. Cells are fixed in 4 percent formaldehyde and stained with Draq5 (BioStatus) to identify cells and subcellular compartment boundaries prior to signal detection. 8 Images per well were acquired on an Evotec Opera at 2 wavelengths (488 and 635nm), and the ratio of fluorescence in the nucleus relative to fluorescence in the cytoplasm (N/C Ratio) in the 488nm channel was calculated for a minimum of 350 cells per image.

Chain of Peroxisome proliferator-activated receptor gamma (Homo sapiens) (P37231 whole entry, looked up, the tested form may be a part): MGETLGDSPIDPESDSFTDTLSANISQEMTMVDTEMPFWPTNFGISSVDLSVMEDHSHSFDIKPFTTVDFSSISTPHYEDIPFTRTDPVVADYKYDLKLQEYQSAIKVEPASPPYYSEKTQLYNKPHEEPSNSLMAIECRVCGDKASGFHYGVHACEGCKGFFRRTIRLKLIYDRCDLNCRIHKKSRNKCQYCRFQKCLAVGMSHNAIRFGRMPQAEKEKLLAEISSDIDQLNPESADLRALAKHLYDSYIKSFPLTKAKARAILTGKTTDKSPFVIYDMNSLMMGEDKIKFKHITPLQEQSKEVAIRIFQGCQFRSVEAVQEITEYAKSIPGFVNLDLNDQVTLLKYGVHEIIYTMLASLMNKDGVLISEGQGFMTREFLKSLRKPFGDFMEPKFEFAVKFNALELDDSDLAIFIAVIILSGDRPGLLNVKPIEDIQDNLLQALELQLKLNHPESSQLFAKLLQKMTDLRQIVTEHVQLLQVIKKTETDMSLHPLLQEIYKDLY

| Structure (SMILES) | outcome |
| --- | --- |
| CCCCCCCC(=O)N(C)C | inactive |
| CCCCCC1CCC(=O)O1 (stereo not given) | inactive |
| O=c1cc(-c2ccc(O)cc2)oc2cc(O)cc(O)c12 | inactive |
| C1CCCNCC1 | inactive |
| O=C(O)CS | inactive |
| O=C(c1ccc(OCCN2CCCCC2)cc1)c1c(-c2ccc(O)cc2)sc2cc(O)ccc12 | inactive |
| NCCN1CCNCC1 | inactive |
| COC(=O)C(C)Oc1ccc(Oc2ncc(C(F)(F)F)cc2Cl)cc1 (stereo not given) | inactive |
| c1ccc(Cc2ccccc2)cc1 | inactive |
| CC(=O)c1ccc2ccccc2c1 | inactive |
| [Na+] | inactive |
| CCC(C)(C)C1CCC(OC)CC1 (stereo not given) | inactive |
| c1ccc(OCCOc2ccccc2)cc1 | inactive |
| CCCCCCC(C)O (stereo not given) | inactive |
| CN1CCc2cccc3c2[C@H]1Cc1ccc(O)c(O)c1-3 | inactive |
| CCCCCCCCOS(=O)(=O)O | inactive |
| [O-]/[N+](=N\O)c1ccccc1 | inactive |
| OCC=Cc1ccccc1 | inactive |
| COc1ccccc1O | inactive |
| CC12CCC(C1)C(C)(C)C2O (stereo not given) | inactive |

| Structure (SMILES) | outcome |
| --- | --- |
| CCCCOCCOCCOCCO | inactive |
| CC(C)N(c1ccccc1)C(C)C | inactive |
| COc1cc(OC)c2ccc(=O)oc2c1 | inactive |
| CN(C)C | inactive |
| CCCCCCCCOC(C)=O | inactive |
| CC(=O)Oc1c(C)c(C)c2c(c1C)CC[C@@](C)(CCC[C@H](C)CCC[C@H](C)CCCC(C)C)O2 | inactive |
| CC(O)CN (stereo not given) | inactive |
| C=C(C)C(N)=O | inactive |
| CC(=O)C1C(=O)C=C(C)OC1=O (stereo not given) | inactive |
| Cc1cccc(O)c1 | inactive |
| NC(=O)c1cccnc1 | inactive |
| COC(=O)c1cccc(C(=O)OC)c1 | inactive |
| O=C1OC2(c3ccc(O)cc3Oc3cc(O)ccc32)c2ccccc21 | inactive |
| CC1=CCC(C(C)(C)O)CC1 (stereo not given) | inactive |
| C=CC(O)CCCCC (stereo not given) | inactive |
| CCCc1ccc(O)cc1 | inactive |
| C#C[C@]1(O)CC[C@H]2[C@@H]3CCc4cc(O)ccc4[C@H]3CC[C@@]21C | inactive |
| C1=COCCC1 | inactive |
| CCCO[Si](OCCC)(OCCC)OCCC | inactive |
| Cc1cccc(C)c1 | inactive |
